Results on 23 compounds are retold here after PubChem BioAssay (NCATS).

Molecules are shown by their SMILES. “And” between values parts separate entries of the source, which are not always exact repeats. Identical values can stand only once. Unmarked numbers belong to inactive results. Records with an inconclusive call do not appear. The source made the active and inactive calls. Unless noted, calls follow the shape of the dose curve; as a rule, active = well fitted inhibition curve with a large enough effect; inconclusive = small, poorly fitted or top-dose-only effect; inactive = flat fitted curve, though single readings scatter.

A short description of assay [1]: Drug repurposing screens with cells derived from glioblastoma tumor samples (AID 1345199). Also: nearly all actives have a fitted effect of over 40% in size. Also: potency is read from the fitted curve at half-maximal effect. As to activity, negative = cell killing: % is scaled to controls: 0 for no effect and ±100 for the full control effect. The settings on record: GBM patient neurospheres viability, ATP luminescence, 48 h. Put shortly:
(§1)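 Four patient lines of CD133+ GBM neurospheres were screened at several concentrations; hits were retested in those lines plus three slower-growing GBM lines, using 48-hour treatment and ATP-based viability.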

The next assay deals with astro (control astrocytes). The assay is described as above. The settings on record: viability, ATP luminescence, 48 h; series mostly up to 45.9 µM. In a few lines: as §1
The target of assay [2] is Nuclear receptor subfamily 1 group I member 2 (Rattus norvegicus) (UniProt Q9R1A7). In words: qHTS assay for small molecule activators of the rat pregnane X receptor (rPXR) signaling pathway (AID 651751; call rule not given here; also: 0% is about no effect). The following applies: rPXR reporter cells, luciferase (One-Glo), 24 h. For orientation: In qHTS, concentration-response curves come from the screen itself.
Sequence of Nuclear receptor subfamily 1 group I member 2 (Rattus norvegicus) (Q9R1A7 whole entry, looked up): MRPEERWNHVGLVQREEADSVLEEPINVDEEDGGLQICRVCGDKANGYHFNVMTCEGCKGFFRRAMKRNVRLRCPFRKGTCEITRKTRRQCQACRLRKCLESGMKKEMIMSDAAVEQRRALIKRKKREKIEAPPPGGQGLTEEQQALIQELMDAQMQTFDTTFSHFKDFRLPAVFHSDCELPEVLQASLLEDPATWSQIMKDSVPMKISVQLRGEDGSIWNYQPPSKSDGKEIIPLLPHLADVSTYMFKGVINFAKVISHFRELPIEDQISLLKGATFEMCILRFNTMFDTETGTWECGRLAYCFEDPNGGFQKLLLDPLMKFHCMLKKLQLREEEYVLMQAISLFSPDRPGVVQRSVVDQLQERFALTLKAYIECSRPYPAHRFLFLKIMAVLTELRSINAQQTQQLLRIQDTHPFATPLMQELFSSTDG
Setting [3] is: at 45.9 µM (top of the series), tumour line B.
Setting [4] is: at 45.9 µM (top of the series), tumour line D.
The mark [5] stands for this setting: at 46 µM (top of the series), tumour line A.
The mark [6] stands for this setting: at 46.1 µM (top of the series), tumour line C.

Take `O=C(CO)[C@@H](O)[C@H](O)[C@@H](O)CO`: the activity, negative = cell killing in assay [1] (setting [3]) is 4.08%; in assay [1] (setting [4]) it was -8.89%; in assay [1] (setting [5]), -12.2%; in assay [1] (setting [6]) it was 8.07%. In addition, the Potency entry with astro is “inactive”.
`CCN1CCN(C(=O)N[C@@H](C(=O)N[C@@H]2C(=O)N3[C@@H]2SC(C)(C)[C@H]3C(=O)O)c2ccccc2)C(=O)C1=O`: the activity, negative = cell killing in assay [1] (setting [3]) was -6.11%; in assay [1] (setting [4]) it was -1.23%; in assay [1] (setting [5]) it was -24%; in assay [1] (setting [6]), 3.83%. The Potency result in the assay with astro is “inactive”.
As for `CCCCC/C=C\C/C=C\CCCCCCCC(=O)NC(C)c1ccccc1` (stereo unspecified), the activity, negative = cell killing is -3.69% in assay [1] (setting [3]), -27.1% in assay [1] (setting [4]) and -9.18% in assay [1] (setting [6]). Besides, the Potency in assay [1] (tumour line A) is 11.2 µM (active). Moreover, the Potency entry in the assay with astro was “inactive”.
`CN(C)C(=O)CNC(=O)Cc1ccccc1`: the activity, negative = cell killing in assay [1] (setting [3]) was -9.58%; in assay [1] (setting [4]) it was -2.49%; in assay [1] (setting [5]) it was -22.3%; in assay [1] (setting [6]) it was 4.09%. For the same compound, the Potency result in the assay on astro was “inactive”.
Take `O=C(OCC(COC(=O)c1cccnc1)(COC(=O)c1cccnc1)COC(=O)c1cccnc1)c1cccnc1`: the values for the activity, negative = cell killing in assay [1] (setting [3]), in assay [1] (setting [4]) and in assay [1] (setting [6]) were -3.98%, 3.04% and -10.2%, respectively. In addition, the Potency in assay [1] (tumour line A) was 14.1 µM (active). Further, the Potency result in the assay on astro was “inactive”.
Turning to `NC(N)=NCCCCN=C(N)N`, the activity, negative = cell killing in assay [1] (setting [3]) was -8.5%; in assay [1] (setting [4]) it was -4.71%; in assay [1] (setting [5]), -10%; in assay [1] (setting [6]), -21.5%. Moreover, the Potency result in the assay on astro was “inactive”.
`CC(=O)Nc1c(I)c(NC(C)=O)c(I)c(C(=O)O)c1I`: the activity, negative = cell killing in assay [1] (setting [3]) was -4.92%; in assay [1] (setting [4]), -9.58%; in assay [1] (setting [5]), -18.7%; in assay [1] (setting [6]) it was -9.62%. In the assay on astro, the Potency result was “inactive”.
On to `CO/N=C(/C(=O)N[C@@H]1C(=O)N2C(C(=O)O)=C(Cn3nnc(C)n3)CS[C@H]12)c1csc(N)n1`, for which the activity, negative = cell killing is -1.74% in assay [1] (setting [3]), 2.54% in assay [1] (setting [4]), -14.3% in assay [1] (setting [5]) and 9.89% in assay [1] (setting [6]). In the assay with astro, the Potency result is “inactive”.
`O=C(O)[C@H](O)[C@@H](O)[C@H](O[C@@H]1O[C@H](CO)[C@H](O)[C@H](O)[C@H]1O)[C@H](O)CO`: the activity, negative = cell killing in assay [1] (at 20 µM (top of the series), tumour line C) was -12.3%; in assay [1] (at 21.2 µM (top of the series), tumour line B), -2.57%; in assay [1] (at 21.2 µM (top of the series), tumour line D) it was -4.25%; in assay [1] (at 21.3 µM (top of the series), tumour line A), -22.9%. Besides, in the assay with astro, the Potency result was “inactive”.
For the compound `CC(C)=CCC/C(C)=C/CC/C(C)=C/CCC(=O)OC/C=C(\C)CCC=C(C)C`, the figures for the activity, negative = cell killing in assay [1] (setting [3]), in assay [1] (setting [4]) and in assay [1] (setting [6]) were -1.59%, -0.887% and -6.49%, respectively. Besides, the Potency in assay [1] (tumour line A) was 35.5 µM (active). For the same compound, the Potency entry with astro was “inactive”.
On the same counts, the results for `CN(C(=O)C(Cl)Cl)c1ccc(OC(=O)c2ccco2)cc1` are -5.88%, -16.9%, -29.6%, 35.5 µM (active) and “inactive”.
As to `O=C(c1ccccc1)c1ccccc1`, the activity, negative = cell killing is 2.19% in assay [1] (setting [3]), 8.55% in assay [1] (setting [4]), -8.04% in assay [1] (setting [5]) and -0.361% in assay [1] (setting [6]). In the assay on astro, the Potency result was “inactive”. Moreover, the max response in assay [2] is -0.979% and 2.4%.
Turning to `O=C(CCCCC(=O)Nc1c(I)cc(I)c(C(=O)O)c1I)Nc1c(I)cc(I)c(C(=O)O)c1I`, the activity, negative = cell killing in assay [1] (setting [3]) was 0.519%; in assay [1] (setting [4]), -19.2%; in assay [1] (setting [5]) it was -28.1%; in assay [1] (setting [6]), 4.23%. For the same compound, the Potency entry in the assay with astro was “inactive”.
For `CCNC(=O)NCCCOc1cccc(CN2CCCCC2)c1`, the activity, negative = cell killing in assay [1] (setting [3]) is -3.43%; in assay [1] (setting [4]) it was -22.4%; in assay [1] (setting [6]), -25.1%. In addition, the Potency in assay [1] (tumour line A) is 17.8 µM (active). Moreover, the Potency result with astro is “inactive”.
As for `Cc1ccccc1C(=O)N1CC/C(=N\OS(=O)(=O)O)c2ccc(Cl)cc21`, the activity, negative = cell killing in assay [1] (setting [3]) is -4.66%; in assay [1] (setting [4]), -7.25%; in assay [1] (setting [5]), -14.2%; in assay [1] (setting [6]) it was 2.94%. Further, the Potency entry in the assay with astro is “inactive”.
For the compound `Nc1c2ccccc2nc2ccccc12`, the activity, negative = cell killing in assay [1] (setting [6]) is -4.16%. Moreover, the Potency was 25.1 µM (active) in assay [1] (tumour line A), 12.6 µM (active) in assay [1] (tumour line B), 10 µM (active) in assay [1] (tumour line D) and 10 µM (active) in the assay on astro.
As to `CC(=O)OCC(=O)[C@@]1(O)CCC2C3CCC4=CC(=O)CC[C@]4(C)C3[C@@H](O)C[C@@]21C` (stereo partly specified), the activity, negative = cell killing in assay [1] (setting [3]) is -6.98%; in assay [1] (setting [4]), -11.4%; in assay [1] (setting [5]), -11.4%; in assay [1] (setting [6]) it was 20.9%. For the same compound, the Potency result with astro is “inactive”.
Take `O=P(O)(O)OCC(O)CO` (stereo unspecified): the activity, negative = cell killing in assay [1] (setting [3]) was -9.32%; in assay [1] (setting [4]), 5.18%; in assay [1] (setting [5]), -22.7%; in assay [1] (setting [6]), -0.918%. In the assay on astro, the Potency entry was “inactive”.
Consider `C1N2CN3CN1CN(C2)C3`, for which the activity, negative = cell killing is -5.59% in assay [1] (setting [3]), -12.9% in assay [1] (setting [4]), -29.1% in assay [1] (setting [5]) and 5.12% in assay [1] (setting [6]). Besides, in the assay with astro, the Potency entry was “inactive”.
For `CCOc1ccc(NS(=O)(=O)c2ccc(N)cc2)nn1` the same measures were -20.8%, 5.52%, -27.9%, 9.99% and “inactive”.
For `CCCc1c2oc(C(=O)O)cc(=O)c2cc2c(=O)cc(C(=O)O)n(CC)c12` the same measures were -3.36%, -8.4%, -11%, -12.7% and “inactive”.
As for `O=C(O)Cc1ccc(OCCNC[C@H](O)c2ccccc2)cc1`, the activity, negative = cell killing in assay [1] (setting [3]) is -8.45%; in assay [1] (setting [4]), 5.34%; in assay [1] (setting [5]), -29.2%; in assay [1] (setting [6]) it was 9.13%. In addition, the Potency result in the assay with astro was “inactive”.
On the same counts, the results for `CCOC(=O)OCC/C(SC(=O)OCC)=C(\C)N(C=O)Cc1cnc(C)nc1N` are -4.41%, -10.3%, -26%, -10.1% and “inactive”.
